HIF-2a block: blocks HIF-2a reporter activity. AID 624352. actives 0.72% (n = 360,000). inhibition, % at 18.8 µM. 786-0 RCC cells HIF-2a reporter, luciferase luminescence, overnight;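 active means inhibition of the luminescence signal of 40% or more relative to plate controls, in a single-dose primary screen at 18.75 µM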
Peg3 promoter: inhibitors of Peg3 promoter; HeLa PEG-Prom luciferase reporter, luminescence, overnight; inhibition, % at 20 µM; AID 588405; actives 1.7% (n = 360,000);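 active means inhibition of at least 50% at 20 µM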
KKLEB cytotox: counter-screen for CF NF-kB inhibitors: cytotoxicity; activity change (cytotoxicity), % at 5 µM; actives 0.36% (n = 360,000); KKLEB CF airway cells viability, ATPlite luminescence, overnight; hits give low values; cells stimulated with P. aeruginosa culture filtrate;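 active means corrected activity change at or below -50% at 5 µM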
MITF TRPM1 inh: inhibitors of MITF-driven TRPM1 promoter in melanoma cells; SK-MEL-5 TRPM1 promoter luciferase, 24 h; inhibition, % at 12.5 µM; actives 0.83% (n = 330,000);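 active means mean inhibition across replicates of 60% or more, whatever share of single replicates reaches that level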
CF NFkB block: cystic fibrosis NF-kB activation inhibition. KKLEB NF-kB-GFP reporter, PAF-induced, GFP fluorescence overnight. inhibition, % at 5 µM. actives 0.86% (n = 360,000). AID 588850;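 active means at least 50% inhibition at 5 µM, scaled per plate between neutral and stimulator controls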;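 further: PAF is a Pseudomonas aeruginosa culture filtrate used as stimulus; plate controls were PAF-stimulated DMSO wells for no effect and unstimulated DMSO wells for full effect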
Shn3 3UTR inh: reduces Shn3 3'UTR luciferase signal in osteoblasts | Clone20 osteoblast Shn3 3'UTR firefly luciferase, 24 h | inhibition, % at 12.5 µM | actives 0.52% (n = 360,000);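 active means mean inhibition of at least 75% with every replicate also reaching 75%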;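 further: 0% = median of neutral control wells and 100% = pilot-screen positive control compound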
The depositor's hits bear a star; x = no result given. Only some compounds are listed: those with a hit (about 2.8% of all), similar ones and a draw of the others.

SMILES	HIF-2a block	Peg3 promoter	KKLEB cytotox	MITF TRPM1 inh	CF NFkB block	Shn3 3UTR inh
Cc1cccc(NC(=O)CCS(=O)(=O)c2ccc(Br)cc2)c1	10	18	9	9	12	-5
C#CCOCCOCCOCCNc1nc(N2CCN(C(=O)CCCCCCCCCCNC(=O)[C@H]([C@@H](C)CC)n3cc(CCCCN=C(N)N)nn3)CC2)nc(N2CCN(C(=O)CCCCCCCCCCNC(=O)[C@@H]([C@H](C)O)n3cc(C)nn3)CC2)n1	-7	1	10	65*	7	38
O=C(O)c1ccccc1NS(=O)(=O)c1cccc(C(F)(F)F)c1	3	11	8	5	1	-2
C#CCCc1ccccc1/C=[N+](/C)[O-]	-72	-20	3	65*	-16	5
Clc1ccc(CSc2nc3ccncc3[nH]2)cc1	-126	-137	-59*	-25	-4	-47
Oc1ccc(N=Nc2n[nH]c(-c3ccccc3)n2)cc1	-174	-131	12	-47	1	-85
COc1cccc(/C=N/NC(=O)c2cc3c(OC)ccc(OC)c3[nH]2)c1O	-16	52*	-8	21	8	94*
COc1cc(/C=C2\CCC/C(=C\c3ccc(O)c(OC)c3)C2=O)ccc1O	81*	105*	-16	13	-11	14
O=[N+]([O-])c1ccc(N=Nc2c(Cl)cc(O)cc2Cl)cc1	-196	72*	-70*	18	56*	72
COc1ccc(NS(=O)(=O)c2ccc(OC)c(N(C)S(=O)(=O)c3ccc(Cl)cc3)c2)cc1	13	35	-16	19	17	87*
CCCCn1c(N)c(N(CCOC)C(=O)c2ccc(S(=O)(=O)N3CCCCC3)cc2)c(=O)[nH]c1=O	12	4	2	-6	-16	-11
O=C(CCl)N1CCN(S(=O)(=O)c2ccc3c(c2)CCC3)CC1	25	50*	-16	66*	-23	-4
Cc1ccc(OCC(=O)N/N=C\c2ccc(C)o2)c([N+](=O)[O-])c1	-16	-2	-6	-7	-4	-4
CCOC(=O)C1CCN(C(=O)C(C)N(c2ccc(Oc3ccccc3)cc2)S(C)(=O)=O)CC1 (configuration not stated)	10	17	-1	14	0	87*
CC(C)(C)c1ccc(C(=O)Nc2nnc(SCC(=O)NCC3CCCO3)s2)cc1 (configuration not stated)	-1	-41	-62*	26	-2	-18
CCOC(=O)c1nn2c(C(F)(F)F)cc(-c3ccc(OC)cc3)nc2c1Br	16	18	0	-1	-5	12
Cc1ccc(/C=C2\SC(=S)N(CCCC(=O)Nc3ccccc3C(=O)O)C2=O)cc1	87*	47	13	21	0	25
O=C(Cc1cccs1)Nc1cccc(-c2nc3cc4ccccc4cc3[nH]2)c1	-382	-49	-71*	-68	81*	-60
CCNC(=O)C1(C)CCCN(C(=O)c2ccc(C(F)(F)F)nc2C)C1 (configuration not stated)	12	15	-10	x	10	-16
O=C(O)c1cccc(S(=O)(=O)Nc2ccc([N+](=O)[O-])cc2O)c1	18	4	2	0	-2	x
CN(C)c1ccc(C=c2c3cc([N+](=O)[O-])ccc3n3c2cc(-c2ccccc2)[n+]3C)cc1	75*	106*	-52*	95*	-30	86*
COc1ccc(-c2nn(-c3ccccc3)cc2/C=N/Nc2ccc(S(N)(=O)=O)cc2[N+](=O)[O-])cc1OC	10	27	-66*	18	58*	12
O=C(Nc1cccc(F)c1)C1CCCN(C(=O)c2ccc(Cl)cc2)C1 (configuration not stated)	-13	-4	-2	-11	19	11
c1ccc(-c2csc(Nc3ccc4c(c3)OCCO4)n2)cc1	-222	-205	1	-22	-30	-14
NS(=O)(=O)c1ccc(CCNC(=O)c2cc3ccccc3s2)cc1	-2	1	-3	-1	-8	10
SMILES	HIF-2a block	Peg3 promoter	KKLEB cytotox	MITF TRPM1 inh	CF NFkB block	Shn3 3UTR inh
CC(C)C[C@H]1CN([C@@H](Cc2ccc(O)cc2)CN2CCC[C@@H]2CN2C(=S)NC[C@@H]2Cc2ccccc2)C(=S)N1CC1CCCCCC1	-12	-8	-6	x	3	-3
O=C(COC(=O)C1=NN(c2ccccc2)C(=O)CC1)NCc1ccccc1Cl	3	12	6	-2	-11	3
COc1cc(C(=O)NCC(=O)NCCN2C(=O)S/C(=C\c3ccccc3Cl)C2=O)cc(OC)c1OC	-46	-41	-3	2	-19	-4
COc1ccc(-c2sc3cc4c(cc3c2-c2ccc(OCCN3CCCCC3)cc2)OCO4)cc1	11	90*	-78*	19	72*	20
O=C(CCCN1C(=O)/C(=C\c2ccccc2)SC1=S)Nc1ccc(C(=O)O)cc1	-2	-30	-1	6	2	15
COc1ccc(-c2csc(/C(C#N)=C/Nc3ccc4c(c3)OCCO4)n2)cc1	3	28	-64*	13	62*	9
COc1ccc(C(=O)NN(C)c2nc(C(F)(F)F)nc3ccccc23)cc1	36	2	-8	41	75*	34
COc1ccc(NC(=O)c2ccc(F)cc2)cc1S(=O)(=O)Nc1cc(C)ccc1Br	4	54*	-1	10	-8	4
COc1cccc(C(=O)Nc2nnc(S(=O)(=O)N(C)Cc3ccccc3)s2)c1	7	55*	0	-3	20	0
COc1ccc(CC(N)c2csc(Nc3cc(NCCCO)ncn3)n2)cc1 (configuration not stated)	16	14	-3	x	12	0
COc1cc(OC)cc(-c2nc3ccccc3c(=O)n2OC(=O)c2ccccc2C)c1	-10	53*	3	-3	39	3
COc1cc2c(C)nc3c(c(C)nn3-c3ccccc3)c2cc1OC	14	-7	-5	-11	-55	4
O=C(Oc1cccc(F)c1)c1ccc2c(=O)n3c(nc2c1)CCC3	-1	-13	-8	0	14	-15
CC(OC(=O)c1ccccc1C(=O)N(C)C1CCCCC1)C(=O)NC1(C#N)CCCCC1 (configuration not stated)	1	-2	6	3	-16	-4
CCC(C)[C@@H](NC(=O)OC(C)(C)C)c1nnc(S(=O)(=O)Cc2cccc(C)c2)o1 (some centres not stated)	40	108*	-7	71*	82*	98*
COc1cc(OC)cc(C(=O)Nc2nnc(NC(=S)Nc3ccccc3)s2)c1	-15	-9	15	8	65*	13
CCOC(=O)C1(Cc2ccc(OC)cc2)CCN(S(C)(=O)=O)CC1	8	9	-7	4	-1	1
Cc1ccc(NNC(=O)C(O)(c2cccc(C(F)(F)F)c2)c2cccc(C(F)(F)F)c2)cc1	6	67*	6	6	-14	24

Compound activity: PubChem BioAssay, several laboratories
